# Inconclusive results are not listed. Where a call stands in place of a potency, no number is given. Active and inactive are the calls of the source. Unless noted, calls follow the shape of the dose curve; as a rule, active = well fitted curve in the direction sought with a large enough effect in the repeat runs; inconclusive = weak or mixed curves; inactive = no such curve, though single readings can be large; an effect the other way counts as inactive or inconclusive.
# Legend:
# [1] = qHTS assay to identify small molecule agonists of the RXR signaling pathway - cell viability counter screen (AID 1159529);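 also: HEK 293T cells carrying an RXR-alpha UAS beta-lactamase reporter; series mostly up to about 77 µM; nearly all actives have a fitted effect of over 50% in size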
# Procedure, shortened: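 Tox21 10K compounds were tested for cytotoxicity against GeneBLAzer RXR-alpha HEK 293T cells grown in 2% charcoal-stripped FBS. Exposure lasted 16 hr at 37 C, 5% CO2; viability read by CellTiter-Glo luminescence.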
# [2] = qHTS assay to identify small molecule antagonists of the retinoid acid receptor (RAR) signaling pathway - cell viability counter screen (AID 1159551); also: nearly all actives have a fitted effect of over 35% in size
# Procedure, shortened: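 Viability of C3RL4 cells is quantified from ATP by luminescence after 6 h treatment at 37 C with compounds and 1 uM retinol.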
# [3] = qHTS assay to identify small molecule antagonists of the estrogen related receptor (ERR) signaling pathway from Tox21 library - cell viability counter screen (AID 1224834); also: nearly all actives have a fitted effect of over 30% in size
# Procedure, shortened: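 In this quantitative HTS format, ERR cells receive compounds in DMSO and are incubated for 17.5 h at 37 C. Live-cell protease activity is then detected with CellTiter-Fluor.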
# [4] = molecular target: Luciferin 4-monooxygenase (Photinus pyralis) (UniProt P08659); assay: qHTS assay to identify small molecule inhibitors of firefly luciferase (AID 1224835); also: nearly all actives have a fitted effect of over 25% in size; also: potency is read from the fitted curve at half-maximal effect
# Procedure, shortened: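 Inhibition of purified Photinus luciferase is measured by luminescence. Substrate levels (D-luciferin, ATP) sit at their KM values. Each compound is tested in a concentration series.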
# [5] = qHTS assay to identify small molecule agonists of the constitutive androstane receptor (CAR) signaling pathway - cell viability counter screen (AID 1224836); also: series mostly up to about 92 µM; nearly all actives have a fitted effect of over 45% in size
# Procedure, shortened: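 Fluorescence from CellTiter-Fluor indicates live cells after 23 h exposure. The human hepatoma line expresses hCAR and a CYP2B6-2.2kb reporter. Incubation medium contains 0.75 uM PK11195 (final).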
# [6] = qHTS assay to identify small molecule antagonists of the constitutive androstane receptor (CAR) signaling pathway - cell viability counter screen (AID 1224837); also: series mostly up to about 92 µM; nearly all actives have a fitted effect of over 45% in size
# Procedure, shortened: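 In quantitative HTS format, compounds at 15 concentrations were applied to HepG2 cells double-transfected with hCAR and CYP2B6-2.2kb under 50 nM CITCO stimulation; live-cell protease activity was read after 23 hr via CellTiter-Fluor.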
# [7] = molecular target: Nuclear receptor subfamily 1 group I member 3 (Homo sapiens) (UniProt Q14994); assay: qHTS assay to identify small molecule antagonists of the constitutive androstane receptor (CAR) signaling pathway (AID 1224838); also: nearly all actives have a fitted effect of over 40% in size
# Procedure, shortened: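 CITCO-stimulated (50 nM final) HepG2 cells stably transfected with hCAR and CYP2B6-2.2kb luciferase were exposed to compounds at 15 concentrations for 24 h at 37 C/5% CO2. A luciferase reagent was added and luminescence recorded after 30 min.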
# [8] = molecular target: Nuclear receptor subfamily 1 group I member 3 (Homo sapiens) (UniProt Q14994); assay: qHTS assay to identify small molecule agonists of the constitutive androstane receptor (CAR) signaling pathway (AID 1224839); also: nearly all actives have a fitted effect of over 15% in size; also: potency is read from the fitted curve at half-maximal effect
# Procedure, shortened: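 Stable hCAR/CYP2B6-2.2kb HepG2 line in DMEM with 10% FBS; compounds (15 concentrations) and 0.75 uM PK11195 final, 24 h at 37 C/5% CO2, then ONE-Glo luminescence after 30 min.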
# [9] = qHTS assay to identify small molecule antagonists of the estrogen related receptor signaling pathway with the pleiotropic PPARgamma coactivator (PGC) from Tox21 10K library - cell viability counter screen (AID 1224840; active = well fitted cell-killing curve with a large enough effect in the repeat runs, not every such curve was filed as active; also: nearly all actives have a fitted effect of over 40% in size)
# Procedure, shortened: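 Viability counter screen, PGC/ERR cells: 17.5 h compound exposure at 37 C, CellTiter-Fluor fluorescence endpoint.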
# [10] = qHTS assay to identify small molecule antagonists of the retinoic acid receptor (RAR) signaling pathway (AID 1159552; also: nearly all actives have a fitted effect of over 50% in size)
# Procedure, shortened: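 Overnight-plated C3RL4 reporter cells get compound, then retinol to 1 uM final; plates sit 6 hr at 37 C, 5% CO2. A luciferase reagent is added and light output recorded after 30 min at room temperature.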
# [11] = qHTS assay to identify small molecule agonists of the retinoic acid receptor (RAR) signaling pathway (AID 1159553); also: potency is read from the fitted curve at half-maximal effect
# Procedure, shortened: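 Compounds dissolved in DMSO were pinned onto C3RL4 cells seeded the previous day, and plates were held 6 hr at 37 C. RARE-driven luciferase output was then read by luminescence.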
# [12] = qHTS assay to identify small molecule antagonists of the estrogen related receptor signaling pathway with the pleiotropic PPARgamma coactivator (PGC) from Tox21 10K library (AID 1224841; call rule not given here; also: actives are mostly falling curves and most rising ones were filed inactive; nearly all actives have a fitted effect of over 50% in size; also: potency is read from the fitted curve at half-maximal effect)
# Procedure, shortened: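 In the PGC/ERR line, DMSO solutions of test chemicals are pin-delivered to 2,000 cells/well six hours after dispensing. Following eighteen hours' incubation, One-Glo reagent is added and luminescence recorded.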
# [13] = qHTS assay to identify small molecule agonists of the estrogen related receptor signaling pathway with the pleiotropic PPARgamma coactivator (PGC) from Tox21 10K library (AID 1224842); also: nearly all actives have a fitted effect of over 15% in size; also: potency is read from the fitted curve at half-maximal effect
# Procedure, shortened: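 Luminescence from One-Glo (30 min, room temperature) measured after PGC/ERR cells had 18 h at 37 C with pinned compound (23 nL in DMSO). Cells had been seeded at 2,000 per well and pre-incubated 6 h.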
# Nuclear receptor subfamily 1 group I member 3 (Homo sapiens), sequence (Q14994 whole entry, looked up): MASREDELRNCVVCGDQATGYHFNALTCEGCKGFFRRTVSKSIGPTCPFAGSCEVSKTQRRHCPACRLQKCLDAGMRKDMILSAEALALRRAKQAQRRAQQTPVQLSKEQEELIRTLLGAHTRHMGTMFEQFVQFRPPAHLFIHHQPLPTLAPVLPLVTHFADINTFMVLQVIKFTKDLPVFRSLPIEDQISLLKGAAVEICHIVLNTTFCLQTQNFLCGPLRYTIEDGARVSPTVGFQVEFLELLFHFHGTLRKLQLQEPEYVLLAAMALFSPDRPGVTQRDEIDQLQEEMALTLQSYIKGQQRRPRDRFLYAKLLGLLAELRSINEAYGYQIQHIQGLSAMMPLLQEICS
# Luciferin 4-monooxygenase (Photinus pyralis), sequence (P08659 whole entry, looked up): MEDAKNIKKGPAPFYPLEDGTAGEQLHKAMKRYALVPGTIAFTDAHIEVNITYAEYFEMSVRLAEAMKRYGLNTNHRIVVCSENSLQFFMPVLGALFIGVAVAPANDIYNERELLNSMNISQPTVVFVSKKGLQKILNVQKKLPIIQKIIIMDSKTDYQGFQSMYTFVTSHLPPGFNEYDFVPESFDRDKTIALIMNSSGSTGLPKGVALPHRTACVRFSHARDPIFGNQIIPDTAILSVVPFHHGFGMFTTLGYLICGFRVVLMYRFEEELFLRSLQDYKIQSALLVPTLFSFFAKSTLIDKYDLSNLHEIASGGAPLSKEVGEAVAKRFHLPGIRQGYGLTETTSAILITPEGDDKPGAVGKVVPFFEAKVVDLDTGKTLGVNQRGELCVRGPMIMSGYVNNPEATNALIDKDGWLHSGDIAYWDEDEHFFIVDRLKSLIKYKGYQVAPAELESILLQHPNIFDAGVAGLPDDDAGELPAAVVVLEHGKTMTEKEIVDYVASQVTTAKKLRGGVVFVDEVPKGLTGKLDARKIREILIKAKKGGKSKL
SMILES,Potency [1],outcome [2],Potency [3],Potency [4],outcome [5],outcome [6],Potency [7],Potency [8],outcome [9],Potency [10],Potency [11],Potency [12],Potency [13]
C[C@H](O)C(=O)Nc1c(I)c(C(=O)NC(CO)CO)c(I)c(C(=O)NC(CO)CO)c1I,inactive,inactive,inactive,inactive,inactive,inactive,inactive,inactive,inactive,–,–,–,–
C=CCOc1nc(OCC=C)nc(OCC=C)n1,inactive,inactive,inactive,inactive,–,inactive,–,–,inactive,–,–,–,–
O=[N+]([O-])c1ccc(Oc2ccc([N+](=O)[O-])cc2)cc1,inactive,inactive,inactive,inactive,inactive,inactive,inactive,inactive,inactive,inactive,inactive,inactive,inactive
CC(C)(C)OC(=O)N1C[C@@H](F)C[C@H]1C(=O)O,inactive,inactive,inactive,inactive,inactive,inactive,inactive,inactive,inactive,–,–,–,–
COc1cc(C(=O)N2CCOCC2)cc(OC)c1OC,inactive,inactive,inactive,inactive,–,inactive,–,–,inactive,–,–,–,–
O=C(O)c1cccc(C(=O)O)n1,inactive,inactive,inactive,inactive,inactive,inactive,inactive,inactive,inactive,inactive,inactive,inactive,inactive
C=C(C)C(=O)NCCCN(C)C,inactive,inactive,inactive,inactive,inactive,inactive,–,–,inactive,–,–,–,–
CCCCC1CCCCC(=O)O1 (configuration not stated),inactive,inactive,inactive,inactive,inactive,inactive,inactive,inactive,inactive,inactive,inactive,inactive,inactive
CCCC(=O)O[C@]1(C(=O)CCl)[C@@H](C)C[C@H]2[C@@H]3CCC4=CC(=O)C=C[C@]4(C)[C@@]3(F)C(=O)C[C@@]21C,inactive,inactive,inactive,inactive,inactive,inactive,inactive,inactive,inactive,–,–,–,–
O=C1CC2(CCCC2)CC(=O)N1,inactive,inactive,inactive,inactive,–,inactive,inactive,inactive,inactive,inactive,inactive,–,–
COCCOC(=O)CC#N,inactive,inactive,inactive,inactive,–,inactive,inactive,inactive,inactive,inactive,inactive,–,–
CSc1nc(NC2CC2)nc(NC(C)(C)C)n1,inactive,inactive,inactive,inactive,inactive,inactive,inactive,17200 nM (active),–,–,–,–,–
CO[Si](OC)(OC)OC,inactive,inactive,inactive,inactive,inactive,inactive,inactive,inactive,inactive,–,–,–,–
Cc1nc(-c2ccc(OCC(C)C)c(C#N)c2)sc1C(=O)O,inactive,inactive,inactive,309 nM (active),inactive,inactive,inactive,75 nM (active),inactive,inactive,94.4 nM (active),inactive,668 nM (active)
O=C1OC(=O)c2cc([N+](=O)[O-])ccc21,inactive,inactive,inactive,–,inactive,inactive,–,–,inactive,–,–,–,–
CC(C)(O)c1ccccc1,inactive,inactive,inactive,inactive,inactive,inactive,inactive,inactive,inactive,inactive,inactive,inactive,inactive
Nc1ccn(C2CO[C@H](CO)O2)c(=O)n1 (some centres not stated),inactive,inactive,inactive,inactive,inactive,inactive,–,–,inactive,–,–,inactive,inactive

SMILES,Potency [1],outcome [2],Potency [3],Potency [4],outcome [5],outcome [6],Potency [7],Potency [8],outcome [9],Potency [10],Potency [11],Potency [12],Potency [13]
CCCC=O,inactive,inactive,inactive,inactive,inactive,inactive,inactive,inactive,inactive,inactive,inactive,–,inactive
CCN1CCCC(OC(=O)C(c2ccccc2)c2ccccc2)C1 (configuration not stated),inactive,inactive,inactive,inactive,inactive,inactive,inactive,inactive,inactive,–,–,–,–
CCC(=O)Nc1cccc(N)c1,inactive,inactive,inactive,inactive,–,inactive,inactive,inactive,inactive,inactive,inactive,inactive,inactive
Nc1ccc2cc(S(=O)(=O)O)ccc2c1,inactive,inactive,inactive,–,inactive,inactive,inactive,inactive,inactive,–,–,–,–
N#CC1(O)CCCCC1,inactive,inactive,–,inactive,inactive,inactive,inactive,inactive,inactive,–,–,inactive,inactive
CN(C)C(=O)Nc1ccccc1,inactive,inactive,inactive,inactive,inactive,inactive,inactive,inactive,inactive,inactive,inactive,inactive,inactive
C=C(C)C(=O)OCCC(C)OC(=O)C(=C)C (configuration not stated),inactive,inactive,inactive,inactive,inactive,inactive,inactive,inactive,inactive,inactive,inactive,inactive,inactive
COc1nc(C)nc(N)n1,inactive,inactive,inactive,inactive,inactive,inactive,–,–,inactive,–,–,–,–
C1=C\CC/C=C\CC/C=C\CC/1,inactive,inactive,inactive,inactive,inactive,inactive,inactive,inactive,inactive,inactive,inactive,inactive,inactive
O=C(O)C1CCC1,inactive,inactive,inactive,inactive,–,inactive,–,–,inactive,–,–,–,–
OC[C@H]1O[C@@H]2O[C@H]3[C@H](O)[C@@H](O)[C@@H](O[C@H]4[C@H](O)[C@@H](O)[C@@H](O[C@H]5[C@H](O)[C@@H](O)[C@@H](O[C@H]6[C@H](O)[C@@H](O)[C@@H](O[C@H]7[C@H](O)[C@@H](O)[C@@H](O[C@H]8[C@H](O)[C@@H](O)[C@@H](O[C@H]9[C@H](O)[C@@H](O)[C@@H](O[C@H]1[C@H](O)[C@H]2O)O[C@@H]9CO)O[C@@H]8CO)O[C@@H]7CO)O[C@@H]6CO)O[C@@H]5CO)O[C@@H]4CO)O[C@@H]3CO,inactive,inactive,inactive,inactive,inactive,inactive,inactive,inactive,inactive,inactive,inactive,inactive,inactive
Nc1[nH]c(=O)ncc1F,inactive,inactive,inactive,inactive,inactive,inactive,–,–,inactive,–,–,inactive,inactive
CCCCCCCCCCCCCCCCCCOCC(O)CO (configuration not stated),inactive,inactive,inactive,inactive,–,inactive,inactive,inactive,inactive,–,–,–,–
OCc1ccccn1,–,inactive,inactive,inactive,inactive,inactive,–,–,inactive,–,–,inactive,inactive
Cc1onc(-c2ccccc2)c1-c1ccc(S(N)(=O)=O)cc1,inactive,–,inactive,inactive,–,inactive,inactive,inactive,inactive,inactive,inactive,23700 nM (active),inactive
Cc1ccccc1C(=O)O,inactive,–,inactive,inactive,inactive,inactive,–,–,inactive,–,–,–,–
C=C(C)C1CC=C(C)C(O)C1 (configuration not stated),–,inactive,inactive,inactive,–,inactive,inactive,inactive,inactive,inactive,inactive,inactive,inactive

# — PubChem BioAssay (Tox21)
